# According to the supplement of paper PMC11060735:
# Where a name gives a salt, the structure may show the parent alone. Out of some 1,800 compounds screened, about 50 (3%) showed activity. The list comes from a sample in which actives are over-represented; it also holds similar structures and randomly drawn compounds. A number with no mark means an inactive call.
# Test system: mouse p16Ink4a+/- lung fibroblasts (INKBRITE, bleomycin-injured)
# Test: percentage of GFP+ (p16Ink4a+) fibroblasts among all cells in well; higher = less depletion of p16Ink4a+ cells, active = 20 or less
# Settings: 1 µM; 3 days
row,SMILES,percentage of GFP+
1,CCCCCCCCCCCCCCCC(=O)OC1C(SC)OC(C(NC(=O)C2CC(CCC)CN2C)C(C)Cl)C(O)C1O (stereo not drawn) [Clindamycin palmitate HCl],45.8%
2,O=C(/C=C/c1cccc(S(=O)(=O)Nc2ccccc2)c1)NO [Belinostat],15.9% (active)
3,COc1c(C)c(C(=O)c2ccc(N)c(C(=O)O)c2)n2ccccc12,39%
4,OCc1c[nH]c2ccccc12 [Indole-3-carbinol],47%
5,CC(C)(C)c1cc(/C=C(\C#N)C(N)=S)cc(C(C)(C)C)c1O [Tyrphostin],50.3%
6,CCNC(=O)c1noc(-c2cc(C(C)C)c(O)cc2O)c1-c1ccc(CN2CCOCC2)cc1 [Luminespib (NVP-AUY922)],6.33% (active)
7,CN(Cc1ccc(C(C)(C)C)cc1)Cc1cccc2ccccc12 [Butenafine],51.2%
8,CC(C(=O)O)c1ccc2c(c1)[nH]c1ccc(Cl)cc12 (stereo not drawn) [Carprofen],45.4%
9,CN(C)CCN(Cc1ccccc1)c1ccccn1 [Tripelennamine],45.6%
10,Nc1cccc2c1CN(C1CCC(=O)NC1=O)C2=O (stereo unspecified) [Lenalidomide],46%
11,COc1cc(NC(=O)c2ccc(-c3ccc(Cl)cc3)o2)cc(OC)c1,52%
12,CC[C@@H](C)Nc1cc(C(=O)NC2CC3CCC(C2)N3c2ccc(C(=O)C3CC3)cn2)c(C)cc1C(N)=O (stereo partly specified),5.49% (active)
13,CC(C)c1cc(C(=O)N2Cc3ccc(CN4CCN(C)CC4)cc3C2)c(O)cc1O [Onalespib],9.46% (active)
14,CC(C)C[C@H](NC(=O)CNC(=O)c1cc(Cl)ccc1Cl)B(O)O [Ixazomib],4.65% (active)
15,CCCSc1nc(N[C@@H]2C[C@H]2c2ccc(F)c(F)c2)c2nnn([C@@H]3C[C@H](OCCO)[C@@H](O)[C@H]3O)c2n1 [Ticagrelor],30.8%
16,CC[C@H](/C=C/[C@@H](C)[C@@H]1CC[C@H]2[C@@H]3CC=C4C[C@@H](O)CC[C@]4(C)[C@@H]3CC[C@@]21C)C(C)C [Stigmasterol],44.8%
17,CN1CCN(C2=Nc3ccccc3Oc3ccc(Cl)cc32)CC1 [Loxapine],51.2%
18,N#C/C(=C\c1ccc(O)c(O)c1)C(=O)NCc1ccccc1 [Tyrphostin Ag 490],42.9%
19,Oc1ccc(/C=C/c2cc(O)cc(O)c2)cc1 [Resveratrol],42.8%
20,COc1cc(Nc2nc3ccccc3nc2NS(=O)(=O)c2ccc(NC(=O)c3ccc(C)c(OC)c3)cc2)cc(OC)c1,37.4%
21,COc1ccc(COc2ccc(Cc3cnc(N)nc3N)cc2OC)cc1,33.4%
22,CN1CCN(CCCN2c3ccccc3Sc3ccc(C(F)(F)F)cc32)CC1 [Trifluoperazine],52%
23,COC(=O)c1ccc2c(/C(=N/c3ccc(N(C)C(=O)CN4CCN(C)CC4)cc3)c3ccccc3)c(O)[nH]c2c1 [Nintedanib],25.4%

row,SMILES,percentage of GFP+
1,O=C(/C=C/c1ccccc1)NC(NC(=S)Nc1ccc(Cl)cc1)C(Cl)(Cl)Cl (stereo unspecified),58.3%
2,C=C(c1ccc(C(=O)O)cc1)c1cc2c(cc1C)C(C)(C)CCC2(C)C [Bexarotene],46%
3,COc1ccc(-c2nc(N3CCOCC3)c3sc(CN(C)c4ncc(C(=O)NO)cn4)cc3n2)cn1 [Fimepinostat],3.62% (active)
4,COc1cc2nccc(Oc3ccc(NC(=O)C4(C(=O)Nc5ccc(F)cc5)CC4)cc3)c2cc1OC [Cabozantinib],29.6%
5,O=C(O)C[C@H](O)C[C@H](O)/C=C/c1c(C2CC2)nc2ccccc2c1-c1ccc(F)cc1 [Pitavastatin Calcium],22.1%
6,COc1ccc(S(=O)(=O)Nc2cccnc2Nc2ccc(O)cc2)cc1,23%
7,Cc1nc(O)c(C#N)cc1-c1ccncc1 [Milrinone],37.8%
8,CC(C)(F)C[C@H](N[C@@H](c1ccc(-c2ccc(S(C)(=O)=O)cc2)cc1)C(F)(F)F)C(=O)NC1(C#N)CC1 [Odanacatib],44.3%
9,N=C(N)N/N=C/c1c(Cl)cccc1Cl [Guanabenz],49.3%
10,O=C(Nc1ccc(OC(F)(F)F)cc1)c1sccc1NCc1ccnc2ccccc12,30.4%
11,CO[C@H]1/C=C\C=C(/C)C(=O)NC2=CC(=O)/C(=N\CCN(C)C)C(=C2O)C[C@@H](C)C[C@H](OC)[C@H](O)[C@@H](C)/C=C(\C)[C@@H]1OC(N)=O [Alvespimycin],12.4% (active)
12,Cn1cc(C2=C(c3cn(CCCSC(=N)N)c4ccccc34)C(=O)NC2=O)c2ccccc21,58.4%
13,COc1ccc2cc(-c3[nH]c(-c4ccc(S(C)=O)cc4)nc3-c3ccncc3)ccc2c1 (stereo not drawn) [Tie2 kinase inhibitor],43.3%
14,O=C(NC1CCOCC1)c1ccc(-c2cc(-c3c[nH]nc3-c3ccccn3)ccn2)cc1,40.4%
15,COC1=C(OC)C(=O)C(CCCCCCCCCCO)=C(C)C1=O [Idebenone],43.7%
16,NC(=O)c1noc([C@H](CCCC2CCCCC2)CC(=O)NO)n1,47%
17,COc1ccc2c(c1)c(C1=C(c3c[nH]c4ccccc34)C(=O)NC1=O)cn2CCCN(C)C,60.7%
18,Cn1cc(/C=C/C(=O)c2cccc(F)c2)cc1/C=C/C(=O)NO,54%
19,CCN(Cc1ccncc1)C(=O)C(CO)c1ccccc1 (stereo unspecified) [Tropicamide],49.3%
20,C[C@]12CC[C@@H]3c4ccc(O)cc4CC[C@H]3[C@@H]1C[C@@H](O)[C@@H]2O [Estriol],49.2%
21,CC(C)Cc1ccc(C(C)C(=O)O)cc1 (racemic),48.8%
22,CCC(=O)N1CCN(c2ccc(-n3c(=O)ccc4cnc5ccc(-c6cnc7ccccc7c6)cc5c43)cc2C(F)(F)F)CC1 [Torin 1],46%
23,O=C(Nc1cc(C(F)(F)F)cc(C(F)(F)F)c1)c1cc(Cl)ccc1O,42.4%
